Measurements published in PubChem BioAssay AID2810 (NMMLSC, 2010).
Out of some 1,200 compounds screened, about 65 (5%) were called active.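 How the source made its calls: active means at either tested dose, response and 90th-percentile vesicle-stain brightness of CD8 cells under set limits and under 9% cells vesicle-bound; inactive means the rest.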 For the sample, actives were picked, then their nearest neighbours and some compounds at random.

Assay: modulators of CD8 T cell-vesicle binding, confirmation, cherry-picked primary hits, two concentrations (AID 2810);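 on percent response (vesicle binding): ratio of mean FL2 vesicle stain of CD8+ cells to that row's control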
Settings: 2C CD8+ T cell-vesicle binding, flow cytometry; for double positive events: CD8+/vesicle+ events
[1] = at 15.4 µM, stronger effect = lower value

SMILES	double positive events (at 7.7 µM) [%]	double positive events [1] [%]	percent response (vesicle binding) [1]	percent response (vesicle binding) (response, at 7.7 µM) [%]
O=C(NN1C(=O)C2C3C=CC([C@H]4CC34)[C@@H]2C1=O)c1ccc(Br)cc1 (stereo not given in full)	33.5	31.2	590% (inactive)	1000
COc1ccc(C(=O)NNC(=O)CSc2nnnn2C)cc1	13.8	1.8	19.1% (active)	160
Cc1cccc(NS(=O)(=O)c2ccc(Oc3ccccc3)cc2)n1	19.3	10.1	148% (inactive)	86.6
COc1ccccc1CNC(=O)COc1ccc(C)cc1	13.1	5.2	56.4% (active)	222
COc1ccc(CNc2nnnn2C)cc1	28.6	12.4	192% (inactive)	376
CCn1c(=O)cc(SCC(=O)N2CCN(c3ccccc3F)CC2)c2ccccc21	17	19.6	78.7% (inactive)	247
CCC(=O)NC(NC(=S)Nc1c(C)n(C)n(-c2ccccc2)c1=O)C(Cl)(Cl)Cl (stereo not given)	16.1	13.9	129% (inactive)	201
CCOc1ccc(CCNC(=O)CCc2nnc3ccc(N4CCCC4)nn23)cc1OCC	6.3	20	239% (inactive)	150
CCOc1ccc(CCNC(=O)CCS(=O)(=O)c2ccc(C)cc2)cc1OCC	12.8	11.7	215% (inactive)	177
Cc1ccc(CSc2ccc(S(=O)(=O)N3CCCC3)cn2)cc1	8.3	18	92.4% (inactive)	237
COc1ccc(NC(=O)C2CCC(C(C)(C)C)CC2)cc1S(=O)(=O)N1CCCCC1 (stereo not given)	17.3	13.7	203% (inactive)	135
CCc1noc(C)c1C(=O)OC(C)C(=O)Nc1ccc2c(c1)OCO2 (stereo not given)	32.8	2.5	22% (active)	329
Cc1cc(C)nc(SCCn2c(N3CC(C)OC(C)C3)nc3c2c(=O)n(C)c(=O)n3C)n1 (stereo not given)	12.7	28.3	226% (inactive)	172
Cc1noc(C)c1C(=O)OC(C)C(=O)N1CCc2ccccc21 (stereo not given)	28.5	4.4	134% (inactive)	293
COc1ccccc1CNC(=O)CN(Cc1ccc(Cl)cc1)S(C)(=O)=O	25.3	7.2	127% (inactive)	441
Nc1ccccc1C(=O)N/N=C1\C2CN3CCN(C2)CC1(c1ccccc1)C3	20	18.6	176% (inactive)	839
CC(C)NC(=O)NC(=O)COC(=O)c1ccc(F)cc1F	29.2	19.1	385% (inactive)	423
Cc1cc(C)c(C(=O)N2CCCC(N3CCN(c4ccc(F)cc4)CC3)C2)o1 (stereo not given)	39.2	14.9	236% (inactive)	688
S=c1sc2c(N3CCOCC3)ncnc2n1-c1ccccc1	9.4	12.2	206% (inactive)	355
CCOC(=O)N1CCN(C(=O)c2ccc(N3CCCC3=O)cc2)CC1	9.7	22.5	213% (inactive)	150
